Inconclusive results are not listed. The source made the active and inactive calls. Unless noted, calls come from the whole dose curve; as a rule, active = well fitted curve in the direction sought with a large enough effect; inconclusive = small, poorly fitted or top-dose-only effect, or another doubt; inactive = no such curve, though single readings can be large; an effect the other way counts as inactive or inconclusive.
Legend:
[1] = Cell Viability - LYMP1-003 - Assay at 24 hr (AID 963);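 note: plate controls were DMSO only for no effect and tetraoctylammonium bromide positive control for full effect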
Summary of the method: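 The lymphoblastoid line was treated with titrated compounds for 24 hours, and viable cell number estimated from luciferase-based ATP luminescence.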

[2] = Cell Viability - LYMP1-003 - Assay at 40 hr (AID 964); note: series mostly up to about 92 µM; % is set by controls: 0 for no effect and ±100 for the full control effect; nearly all actives have a fitted effect of over 60% in size
Summary of the method: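 Acute toxicity is scored as a concentration-dependent loss of intracellular ATP in LYMP1-003 cells (2500/well, complete medium) after 40 hr at 37 C, measured by CellTiter-Glo luminescence; AC50 values derive from standard Hill modelling.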

[3] = Cell Viability - LYMP2-005 (AID 967);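 note: series mostly up to about 92 µM; plate controls were DMSO only for no effect and 92 µM tetraoctylammonium bromide control for full effect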
Summary of the method: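 qHTS viability screen in LYMP2-005 cells: 24 h at 37 C with compound, ATP luminescence via CellTiter-Glo, AC50 from Hill curves.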

[4] = Cell Viability - LYMP2-014 (AID 983);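 note: series mostly up to about 92 µM; plate controls were DMSO only for no effect and 92 µM tetraoctylammonium bromide for full effect; nearly all actives have a fitted effect of over 50% in size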
Summary of the method: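 Quantitative HTS in lymphoblastoid cells: 24 hr compound exposure, then CellTiter-Glo ATP luminescence. Positive control was tetraoctylammonium bromide, 6.4pM to 92 uM.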

[5] = Cell Viability - LYMP2-018 (AID 985);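 note: compound exposure lasted 24 hr at 37 °C; plate controls were DMSO only for no effect and tetraoctylammonium bromide at 92 µM for full effect; nearly all actives have a fitted effect of over 50% in size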
Summary of the method: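 In this qHTS viability assay, cells are treated for 24 hr and cellular ATP is quantified by luciferase-based luminescence, with tetraoctylammonium bromide as positive control.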

[6] = Cell Viability - LYMP1-002 - Assay at 24 hr (AID 993); note: % is set by controls: 0 for no effect and ±100 for the full control effect
Summary of the method: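 Viability was judged from intracellular ATP using a luciferase read-out, following a 24-hour compound incubation at 37 C of lymphoblastoid cells seeded at 2500 per well. Concentration-response data were fitted to the Hill equation for AC50.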

[7] = Cell Viability - LYMP1-002 - Assay at 40 hr (AID 994);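 note: 0% = DMSO only and full inhibition = 92 µM tetraoctylammonium bromide; nearly all actives have a fitted effect of over 60% in size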
Summary of the method: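 Concentration-dependent ATP loss after 40 hr treatment at 37 C defined toxicity; AC50 values were obtained by fitting the standard Hill equation.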

[8] = qHTS Assay for Identification of Small Molecule Inducers of Hypoxia Response (AID 2120; active = well fitted curve in the direction sought with a large enough effect in the signal ratio, with a control signal flat, not every such curve was filed as active; the % refers to the signal ratio; note: 0% is about no effect)
Summary of the method: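 HRE-bla ME-180, 2500 cells/well, 0.5% dialyzed FBS medium; cpd titration, 17 h 37 degrees C; CCF4 2.5 h RT; Ex 405, Em 460/530 ratio -> %Activity, AC50.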

[9] = target: Bile acid receptor (Homo sapiens) (UniProt Q96RI1); test: qHTS assay for small molecule agonists of farnesoid X receptor signaling (AID 588527; calls by dose curve;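 note: series mostly up to about 77 µM; 0% = vehicle basal and 100% = reference agonist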); settings: HEK293T FXR-UAS-bla, beta-lactamase ratio, 16 h; active compounds read high
Bile acid receptor (Homo sapiens), sequence (Q96RI1 whole entry, looked up): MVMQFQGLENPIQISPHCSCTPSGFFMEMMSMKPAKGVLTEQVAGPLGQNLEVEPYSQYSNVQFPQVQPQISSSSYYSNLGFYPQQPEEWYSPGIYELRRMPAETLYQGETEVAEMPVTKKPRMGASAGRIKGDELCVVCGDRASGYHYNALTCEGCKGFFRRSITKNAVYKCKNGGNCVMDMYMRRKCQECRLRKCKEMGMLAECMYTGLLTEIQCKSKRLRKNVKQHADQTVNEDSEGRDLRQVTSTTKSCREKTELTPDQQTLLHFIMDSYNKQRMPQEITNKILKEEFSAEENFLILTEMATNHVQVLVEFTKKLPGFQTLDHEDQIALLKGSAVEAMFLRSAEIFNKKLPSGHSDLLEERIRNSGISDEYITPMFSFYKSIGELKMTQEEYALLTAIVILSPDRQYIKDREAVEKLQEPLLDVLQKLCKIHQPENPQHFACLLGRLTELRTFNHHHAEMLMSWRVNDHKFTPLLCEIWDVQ
Summary of the method: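 FXR-UAS-bla HEK293T cells (10% dialyzed FBS) preincubated 5-7 h at 37 C, then compounds at up to 92 uM for 16 h at 37 C. CCF4 beta-lactamase read-out after 2 h RT. Normalized to chenodeoxycholic acid (100 uM) and DMSO; Hill fit gave EC50 and efficacy.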

[10] = target: Glucocorticoid receptor (Homo sapiens) (UniProt P04150); test: qHTS assay for small molecule agonists of glucocorticoid receptor signaling (AID 588532; active = well fitted curve in the direction sought with a large enough effect in the signal ratio, with a control signal flat; the % refers to the signal ratio;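 note: 100% = dexamethasone at 0.1 µM and 0% = DMSO only wells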); settings: HeLa MMTV-bla, beta-lactamase ratio, agonist, 18 h; active compounds read high; percent of dexamethasone control, DMSO zero
Glucocorticoid receptor (Homo sapiens), sequence (P04150 whole entry, looked up): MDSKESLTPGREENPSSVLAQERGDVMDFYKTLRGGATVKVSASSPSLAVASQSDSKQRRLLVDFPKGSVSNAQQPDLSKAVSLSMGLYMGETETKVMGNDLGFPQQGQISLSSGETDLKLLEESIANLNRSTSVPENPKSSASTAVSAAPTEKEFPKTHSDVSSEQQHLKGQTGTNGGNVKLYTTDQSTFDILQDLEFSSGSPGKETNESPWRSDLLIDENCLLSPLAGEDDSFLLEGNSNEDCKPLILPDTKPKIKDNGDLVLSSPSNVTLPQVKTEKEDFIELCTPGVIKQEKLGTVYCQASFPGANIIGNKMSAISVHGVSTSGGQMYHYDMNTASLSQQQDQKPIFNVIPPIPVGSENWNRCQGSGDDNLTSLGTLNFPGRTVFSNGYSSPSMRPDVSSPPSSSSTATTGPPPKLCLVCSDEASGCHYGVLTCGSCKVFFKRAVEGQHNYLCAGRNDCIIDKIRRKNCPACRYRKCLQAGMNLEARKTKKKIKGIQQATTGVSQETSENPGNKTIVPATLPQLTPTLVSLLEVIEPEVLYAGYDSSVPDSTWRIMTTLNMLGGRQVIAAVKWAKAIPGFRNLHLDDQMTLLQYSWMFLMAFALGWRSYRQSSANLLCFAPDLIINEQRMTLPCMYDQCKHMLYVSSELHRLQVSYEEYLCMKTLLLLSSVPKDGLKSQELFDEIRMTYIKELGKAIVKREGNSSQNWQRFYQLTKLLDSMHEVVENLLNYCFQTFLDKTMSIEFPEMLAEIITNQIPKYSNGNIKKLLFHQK
Summary of the method: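 HeLa GRE-bla reporter cells; 18 h compound exposure at 37 C; 2 h CCF4 loading at room temperature; fluorescence at 460 and 530 nm; EC50 by Hill equation.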

[11] = target: Vitamin D3 receptor (Homo sapiens) (UniProt P11473); test: qHTS assay for small molecule antagonists of vitamin D receptor signaling (AID 588541; calls by dose curve;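 note: receptor activated by calcitriol during compound treatment; series mostly up to about 77 µM; % is set by controls: 0 for no effect and ±100 for the full control effect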)
Vitamin D3 receptor (Homo sapiens), sequence (P11473 whole entry, looked up): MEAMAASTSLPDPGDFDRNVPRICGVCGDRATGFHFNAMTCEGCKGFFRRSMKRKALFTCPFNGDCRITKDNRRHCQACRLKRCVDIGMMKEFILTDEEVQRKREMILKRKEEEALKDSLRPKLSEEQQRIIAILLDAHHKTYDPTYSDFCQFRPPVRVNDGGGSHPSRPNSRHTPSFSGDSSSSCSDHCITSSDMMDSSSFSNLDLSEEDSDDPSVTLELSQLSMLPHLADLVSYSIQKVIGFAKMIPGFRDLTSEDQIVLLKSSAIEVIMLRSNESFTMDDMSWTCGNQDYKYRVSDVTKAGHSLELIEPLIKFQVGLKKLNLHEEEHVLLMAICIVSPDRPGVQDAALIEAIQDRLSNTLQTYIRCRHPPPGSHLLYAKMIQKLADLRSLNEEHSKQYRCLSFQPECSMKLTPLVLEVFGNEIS
Summary of the method: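 VDR-UAS-bla HEK293T cells in 2% charcoal-stripped FBS were stimulated with 1-alpha,25-dihydroxyvitamin D3 (3 nM final) plus compound for 16 h at 37 C. The beta-lactamase CCF4 readout was normalized to 50 nM agonist and DMSO, and Hill fits gave IC50.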

[12] = target: Vitamin D3 receptor (Homo sapiens) (UniProt P11473); test: qHTS assay for small molecule agonists of vitamin D receptor signaling (AID 588543; calls by dose curve;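 note: 0% = DMSO basal and 100% = reference agonist control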)
Summary of the method: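 qHTS in agonist mode: compound titrations stimulate a VDR-driven β-lactamase reporter in HEK293T cells over 16 h at 37 °C. Response normalized to 50 nM 1α,25-dihydroxyvitamin D3 = 100%, DMSO = 0%; Hill fitting gives EC50 and maximal response.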

[13] = target: Voltage-gated inwardly rectifying potassium channel KCNH2 (Homo sapiens) (UniProt Q12809); test: qHTS Assay for Small Molecule Inhibitors of the Human hERG Channel Activity (AID 588834);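 note: U2OS cells transduced with hERG by BacMam; top concentration of the series differs between compounds; % is set by controls: 0 for no effect and ±100 for the full control effect; lower thallium flux fluorescence means stronger hERG block; nearly all actives have a fitted effect of over 50% in size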
Voltage-gated inwardly rectifying potassium channel KCNH2 (Homo sapiens), sequence (Q12809 whole entry, looked up): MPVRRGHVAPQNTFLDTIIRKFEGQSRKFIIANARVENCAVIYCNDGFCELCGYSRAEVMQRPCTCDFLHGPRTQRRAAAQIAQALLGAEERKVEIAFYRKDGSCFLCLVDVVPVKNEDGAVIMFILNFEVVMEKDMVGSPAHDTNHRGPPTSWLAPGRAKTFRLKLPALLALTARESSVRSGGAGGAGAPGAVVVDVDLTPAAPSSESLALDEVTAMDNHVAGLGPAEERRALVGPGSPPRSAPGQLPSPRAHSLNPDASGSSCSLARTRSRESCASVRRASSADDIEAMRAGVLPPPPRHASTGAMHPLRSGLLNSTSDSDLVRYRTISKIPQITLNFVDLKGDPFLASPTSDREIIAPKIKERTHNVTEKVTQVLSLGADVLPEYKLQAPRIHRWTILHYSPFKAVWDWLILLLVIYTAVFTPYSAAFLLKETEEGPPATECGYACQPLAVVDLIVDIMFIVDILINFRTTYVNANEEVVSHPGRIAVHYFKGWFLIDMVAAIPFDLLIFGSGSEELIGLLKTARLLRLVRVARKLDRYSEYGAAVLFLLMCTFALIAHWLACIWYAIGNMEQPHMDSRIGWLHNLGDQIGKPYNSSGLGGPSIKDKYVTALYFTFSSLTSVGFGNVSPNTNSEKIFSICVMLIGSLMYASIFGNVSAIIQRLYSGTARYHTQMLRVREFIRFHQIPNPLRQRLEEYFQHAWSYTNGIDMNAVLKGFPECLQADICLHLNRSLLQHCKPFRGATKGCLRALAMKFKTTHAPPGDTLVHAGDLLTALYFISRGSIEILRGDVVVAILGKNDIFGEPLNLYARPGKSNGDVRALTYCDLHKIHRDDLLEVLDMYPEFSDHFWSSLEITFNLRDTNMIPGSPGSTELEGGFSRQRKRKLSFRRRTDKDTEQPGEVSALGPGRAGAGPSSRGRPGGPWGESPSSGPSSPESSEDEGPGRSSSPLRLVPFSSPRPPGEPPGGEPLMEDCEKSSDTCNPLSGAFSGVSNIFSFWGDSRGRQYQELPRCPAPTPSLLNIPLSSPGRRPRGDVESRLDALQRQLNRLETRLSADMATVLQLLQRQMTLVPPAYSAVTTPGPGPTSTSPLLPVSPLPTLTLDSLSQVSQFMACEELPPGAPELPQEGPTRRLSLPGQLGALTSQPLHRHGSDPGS
Summary of the method: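 Cells were infected with hERG-BacMam virus for 4 hrs at room temperature, grown overnight, then seeded at 2000/well. After dye loading and roughly 10 min compound treatment, thallium influx was triggered and fluorescence recorded.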

[14] = qHTS assay for small molecule agonists of the antioxidant response element (ARE) signaling pathway (AID 651741; active = well fitted activation curve with a large enough effect in the signal ratio; the % refers to the signal ratio; note: potency is the fitted concentration of half-maximal effect)
Summary of the method: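 HepG2 ARE-bla reporter cells, 2,000/well; 5 h settle at 37 C/5% CO2; compound pin transfer (23 nL, DMSO); 16 h at 37 C; LiveBLAzer B/G FRET substrate, 2 h RT; fluorescence intensity read.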

[15] = qHTS assay for small molecule activators of the nuclear factor-kappa B (NF-kB) signaling pathway (AID 651749; active = well fitted activation curve with a large enough effect in the signal ratio; the % refers to the signal ratio; note: series mostly up to about 77 µM; % of control where 0% means no effect); settings: NF-kB-bla ME-180 cells, beta-lactamase FRET ratio, 16 h; active compounds read high
Summary of the method: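 NF-kB-bla ME-180 cells, 2,000/well; 23 nL compound or DMSO pinned; 16 hr, 37C/5% CO2; beta-lactamase FRET read-out.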

[16] = qHTS assay for small molecule disruptors of the mitochondrial membrane potential - 1 hr assay (AID 651754; calls by dose curve; note: potency is the fitted concentration of half-maximal effect; nearly all actives have a fitted effect of over 35% in size)
Summary of the method: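 In this qHTS format, a 1 hr compound treatment of HepG2 cells precedes Mito-MPS staining, and membrane potential is judged from aggregate (red) against monomer (green) fluorescence intensity.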

[17] = qHTS assay for small molecule disruptors of the mitochondrial membrane potential - 5 hr assay (AID 651755; calls by dose curve; note: potency is the fitted concentration of half-maximal effect; nearly all actives have a fitted effect of over 40% in size)
Summary of the method: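 Read-out: ratiometric Mito-MPS fluorescence, green monomer (ex 490/em 535) vs red mitochondrial aggregate (ex 540/em 590). HepG2 cells treated 5 hr at 37C before 30 min dye loading.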

[18] = target: Tumor necrosis factor (Homo sapiens) (UniProt P01375); test: qHTS assay to identify small molecules that stimulate Tumor Necrosis Factor-alpha (TNF-alpha) secretion (AID 651757; active = well fitted curve in the direction sought with a large enough effect in the signal ratio; the % refers to the signal ratio; note: 0% is about no effect)
Tumor necrosis factor (Homo sapiens), sequence (P01375 whole entry, looked up): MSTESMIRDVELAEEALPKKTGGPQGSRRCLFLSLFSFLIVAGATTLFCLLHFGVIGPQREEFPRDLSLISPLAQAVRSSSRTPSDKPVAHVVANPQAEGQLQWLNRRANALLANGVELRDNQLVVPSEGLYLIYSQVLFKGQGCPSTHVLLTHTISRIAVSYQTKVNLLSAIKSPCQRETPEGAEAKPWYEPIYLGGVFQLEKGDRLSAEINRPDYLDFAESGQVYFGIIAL
Summary of the method: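 Using 3000 THP-1 cells per well, compounds and controls were applied for 17 hrs at 37 C. Detection followed with two labeled anti-TNF-alpha antibodies (cryptate donor, XL665 acceptor) for 3 hr at room temperature, measured by TR-FRET.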

[19] = qHTS assay for environmental chemicals that activate the Aryl hydrocarbon Receptor (AhR) signaling pathway (AID 651777); settings: 1A2-DRE human hepatoma cells, luciferase, 24 h; activation: active compounds read high; note: % of control where 0% means no effect; nearly all actives have a fitted effect of over 15% in size
Summary of the method: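 Human hepatoma 1A2-DRE cells stably carrying a DRE/CYP1A2 promoter–luciferase reporter, 1,200 cells/well, exposed to compound 24 hr at 37 C. Luciferase read by One-Glo luminescence after 30 min at room temperature; increased signal marks AhR activation.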

[20] = target: Peroxisome proliferator-activated receptor alpha (Homo sapiens) (UniProt Q07869); test: qHTS assay for small molecule agonists of the peroxisome proliferator-activated receptor alpha (PPARalpha) signaling pathway (AID 651778); settings: PathHunter PPARalpha complementation, chemiluminescence, 6 h; active compounds read high; note: % of control where 0% means no effect
Peroxisome proliferator-activated receptor alpha (Homo sapiens), sequence (Q07869 whole entry, looked up, the tested form may be a part): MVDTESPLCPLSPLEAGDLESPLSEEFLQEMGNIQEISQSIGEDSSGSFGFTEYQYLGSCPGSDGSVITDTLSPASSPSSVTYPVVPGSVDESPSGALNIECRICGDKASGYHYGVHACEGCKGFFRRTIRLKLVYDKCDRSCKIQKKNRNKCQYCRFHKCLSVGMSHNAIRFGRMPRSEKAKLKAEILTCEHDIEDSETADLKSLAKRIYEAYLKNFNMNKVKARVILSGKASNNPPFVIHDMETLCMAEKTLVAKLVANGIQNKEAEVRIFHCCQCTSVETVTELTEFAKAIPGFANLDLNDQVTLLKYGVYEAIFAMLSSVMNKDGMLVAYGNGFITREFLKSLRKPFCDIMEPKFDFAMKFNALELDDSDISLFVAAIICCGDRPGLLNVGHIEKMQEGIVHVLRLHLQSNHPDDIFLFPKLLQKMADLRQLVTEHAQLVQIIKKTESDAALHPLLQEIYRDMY
Summary of the method: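 Enzyme-fragment complementation assay in which ligand-bound PPARalpha translocates and forms an active enzyme that generates chemiluminescence. Cells were plated overnight, exposed to compound for 6 hr at 37 C, and then given detection reagent for 60 min at room temperature.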

[21] = target: Nuclear receptor ROR-gamma (Homo sapiens) (UniProt P51449); test: qHTS assay for small molecule antagonists of the retinoid-related orphan receptor gamma (ROR-gamma) signaling pathway (AID 651802); note: potency is the fitted concentration of half-maximal effect; nearly all actives have a fitted effect of over 60% in size
Nuclear receptor ROR-gamma (Homo sapiens), sequence (P51449 whole entry, looked up): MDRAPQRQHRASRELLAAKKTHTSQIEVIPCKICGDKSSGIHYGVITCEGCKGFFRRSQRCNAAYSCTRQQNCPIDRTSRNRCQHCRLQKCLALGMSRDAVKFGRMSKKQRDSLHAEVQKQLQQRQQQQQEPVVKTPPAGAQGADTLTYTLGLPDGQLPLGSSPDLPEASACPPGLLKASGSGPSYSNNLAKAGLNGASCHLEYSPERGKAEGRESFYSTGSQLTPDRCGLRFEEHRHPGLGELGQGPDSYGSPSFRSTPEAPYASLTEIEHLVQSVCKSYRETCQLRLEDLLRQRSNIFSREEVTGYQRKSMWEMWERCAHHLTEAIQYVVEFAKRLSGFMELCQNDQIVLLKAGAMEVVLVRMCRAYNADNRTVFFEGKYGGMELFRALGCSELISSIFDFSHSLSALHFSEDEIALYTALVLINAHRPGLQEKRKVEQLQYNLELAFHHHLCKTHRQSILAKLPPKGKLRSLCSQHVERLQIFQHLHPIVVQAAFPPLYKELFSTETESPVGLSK
Summary of the method: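 Doxycycline-induced reporter activity in engineered CHO cells (TET-inducible ROR, RORE-LUC) was measured by luminescence after 16hr compound exposure at 37C.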

[22] = qHTS assay for small molecule agonists of the antioxidant response element (ARE) signaling pathway measured by Nrf2-dependant transcriptional activity (AID 720636; active = well fitted curve in the direction sought with a large enough effect in the repeat runs; an effect the other way counts as inactive or inconclusive; note: % of control where 0% means no effect)
Summary of the method: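 ARE-luc HepG2 cells carrying an Nrf2-responsive luciferase reporter, in medium with 1% dialyzed FBS, exposed to compound for 16 hr at 37 C, 5% CO2. Luminescence read 30 min after ONE-Glo addition.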

[23] = qHTS assay for cell viability of HEK293 cells (AID 743288); settings: ATP luminescence (CellTiter-Glo), 18 h, active compounds read low; note: % is set by controls: 0 for no effect and ±100 for the full control effect; nearly all actives have a fitted effect of over 50% in size
Summary of the method: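 Quantitative high-throughput screen: compounds were pinned onto parental HEK293 cells (2,000 per well) after a minimum 5 h settling at 37 C, incubated 18 h at 37 C, and intracellular ATP measured by luciferase luminescence.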

[24] = qHTS assay for cell viability of the p53RE-bla HCT-116 cell line (AID 743292); note: % is set by controls: 0 for no effect and ±100 for the full control effect; nearly all actives have a fitted effect of over 55% in size
Summary of the method: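 CellSensor p53RE-bla HCT-116 cells (4,000/well) pre-incubated 5 h at 37 C, then exposed to compounds in DMSO for 16 h at 37 C. Viability read as ATP content by CellTiter-Glo luminescence after 30 min at room temperature.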

[25] = target: Nuclear receptor subfamily 1 group I member 2 (Rattus norvegicus) (UniProt Q9R1A7); test: qHTS assay for small molecule activators of the rat pregnane X receptor (rPXR) signaling pathway (AID 651751; call rule not given here; note: 0% is about no effect); settings: rPXR reporter cells, luciferase (One-Glo), 24 h
Nuclear receptor subfamily 1 group I member 2 (Rattus norvegicus), sequence (Q9R1A7 whole entry, looked up): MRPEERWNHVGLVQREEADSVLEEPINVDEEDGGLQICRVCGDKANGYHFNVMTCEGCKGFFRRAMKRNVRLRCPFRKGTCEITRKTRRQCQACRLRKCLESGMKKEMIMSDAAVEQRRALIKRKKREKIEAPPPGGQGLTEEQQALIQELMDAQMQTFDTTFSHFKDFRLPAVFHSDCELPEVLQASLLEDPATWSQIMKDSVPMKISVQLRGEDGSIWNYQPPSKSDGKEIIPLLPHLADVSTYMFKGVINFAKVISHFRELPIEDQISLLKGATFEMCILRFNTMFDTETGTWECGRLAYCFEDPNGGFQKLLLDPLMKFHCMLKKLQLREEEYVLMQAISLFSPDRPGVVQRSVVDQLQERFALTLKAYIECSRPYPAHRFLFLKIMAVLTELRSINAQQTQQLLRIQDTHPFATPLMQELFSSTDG

[26] = qHTS assay for small molecule activators of the human pregnane X receptor (PXR) signaling pathway (AID 720659; call rule not given here; note: 0% is about no effect)

Oc1cc(Cl)c(Cl)c(Cl)c1
active: Potency [14] 23.7 µM | Potency [16] 33.5 µM | Potency [17] 37.6 µM | Potency [21] 13.3 µM
inactive: outcome [1] | Potency [2] | Potency [3] | Potency [4] | Potency [5] | Potency [6] | Potency [7] | Potency [8] | activation [9] 3.7% | activation [10] 5.15% | outcome [11] | outcome [12] | Potency [13] | activation [15] -0.357% | outcome [18] | activation [19] 1.76% | max response [20] -3.78% | Potency [22] | max response [23] -15.1% | Potency [24] | max response [25] -2.97% | outcome [26]
